Test results published in PubChem BioAssay (NCI).
The panel holds about 83,000 compounds, 20% with a hit somewhere; the sample as a whole holds those more often.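 Cells were grown in 96-well plates and exposed to the test compound at a single concentration for 48 hours; results are reported as percent growth, with values below 10 considered active.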 The source made the active and inactive calls.

Tests used:
Test in all cases: NCI-60 one-dose screen, 48 h (100 = growth as untreated, 0 = no growth, -100 = all killed)
Details in all cases: 10 µM unless noted
[1] = tested on: HCT-15 colon
[2] = tested on: HT29 colon
[3] = tested on: SNB-75 CNS
[4] = tested on: SNB-19 CNS
[5] = tested on: U251 CNS
[6] = tested on: PC-3 prostate
[7] = tested on: SK-MEL-5 melanoma
[8] = tested on: UACC-62 melanoma
[9] = tested on: LOX IMVI melanoma
[10] = tested on: SK-MEL-28 melanoma
[11] = tested on: SK-MEL-2 melanoma
[12] = tested on: EKVX NSCLC
[13] = tested on: SN12C renal
[14] = tested on: UO-31 renal
[15] = tested on: TK-10 renal
[16] = tested on: ACHN renal
[17] = tested on: CAKI-1 renal
[18] = tested on: A498 renal
[19] = tested on: CCRF-CEM leukemia
[20] = tested on: MOLT-4 leukemia

Measured: growth

Brc1ccc(Br)nn1
inactive: [3] 37.7% | [4] 17.7% | [8] 31.9%
active: [1] -100% | [2] -37.2% | [5] -67.5% | [6] -36.8% | [7] 8.56% | [9] -93.7% | [10] -75.9% | [11] -50.2% | [12] -95.4% | [13] -76.8% | [14] -39.9% | [15] -78.3% | [16] 2.74% | [17] -92.3% | [18] -80.8% | [19] -13.5% | [20] -13.6%

Cn1c(=O)c2c(-c3ccccc3F)n(-c3ccc4c(c3)OCO4)cc2n(C)c1=O
inactive: [1] 87.8% | [2] 112% | [3] 80.9% | [4] 99.6% | [5] 92.1% | [6] 74.7% | [7] 67.3% | [8] 86.2% | [9] 95.9% | [10] 100% | [11] 133% | [12] 87.6% | [13] 90.4% | [14] 82.4% | [15] 115% | [16] 100% | [17] 89.6% | [18] 69.5% | [20] 72.9%

COc1cc(/C=C/c2cc(/C=C/c3ccc(O)c(OC)c3)n(-c3ccccc3)n2)ccc1O
active: [1] -3.38% | [2] -52.4% | [3] -53.2% | [4] 1.18% | [5] 1.47% | [6] -33.1% | [7] -86.5% | [8] -84.4% | [9] -37.1% | [10] -6.73% | [11] -48.1% | [12] -38.8% | [13] -3.11% | [14] -44.6% | [15] 6.18% | [16] 2.77% | [17] -60.4% | [18] -25.2% | [19] -5.12% | [20] -39.9%

CCN1CCN(c2nc3ccccc3c3c(=O)c4cc(F)ccc4sc23)CC1
inactive: [1] 48.2% | [2] 28% | [3] 39.7% | [4] 80.9% | [5] 46.5% | [6] 78% | [7] 82.8% | [8] 44.1% | [9] 60.9% | [10] 78.2% | [11] 98.8% | [12] 82.8% | [13] 80.7% | [14] 44% | [15] 85.2% | [16] 59.4% | [17] 67.9% | [18] 28.9% | [19] 68.5% | [20] 27.9%

COC(=O)c1c2c(c(C)[n+]([O-])c1C)C(=O)C=C(NCc1ccc(Cl)cc1)C2=O
inactive: [10] 10.6% | [15] 21.7%
active: [1] -54.8% | [2] 2.63% | [3] -94.8% | [4] -23.5% | [5] -7.46% | [6] 1.07% | [7] -98.8% | [8] -65.5% | [9] -23.2% | [11] -30.9% | [12] -50% | [13] -84.9% | [14] -9.07% | [16] -19.1% | [17] -3.15% | [19] -6.94% | [20] -32.2%

CCCCCCCC/C=C\CCCCCCCCOc1cccc(CC(=O)NCC[N+]2(C)CCCCC2)c1
inactive: [1] 102% | [2] 27% | [3] 50.7% | [4] 56.7% | [5] 51.6% | [6] 22.1% | [7] 89.4% | [8] 70.1% | [9] 74.5% | [10] 98.7% | [11] 91.8% | [12] 78.7% | [13] 47.8% | [14] 86.8% | [15] 76.8% | [16] 94.7% | [17] 70.3% | [19] 38.5% | [20] 57%

Cc1ccc(S(=O)(=O)c2ccc3[nH]c(=O)[nH]c(=O)c3c2)cc1
inactive: [1] 103% | [2] 107% | [3] 92.4% | [4] 94.3% | [5] 95.1% | [6] 86.2% | [7] 103% | [8] 92.9% | [9] 101% | [10] 114% | [11] 100% | [12] 122% | [13] 97.7% | [14] 96.1% | [15] 93.8% | [16] 109% | [17] 97.1% | [19] 91.4% | [20] 94.6%

CCCCC(O)Cn1ncc(C(=O)OCC)c1NC(=O)NCc1ccccc1C(F)(F)F (configuration not stated)
inactive: [1] 98% | [2] 107% | [3] 92.6% | [4] 94.4% | [5] 95.3% | [6] 86.6% | [7] 95.9% | [8] 87.6% | [9] 98.4% | [10] 111% | [11] 104% | [12] 101% | [13] 99.7% | [14] 82.6% | [15] 96.3% | [16] 97.4% | [17] 84.2% | [19] 104% | [20] 93.9%

CCC(C)[C@H]1O[C@]2(CC[C@@H]1C)C[C@@H]1C[C@@H](C/C=C(\C)[C@@H](OC3C[C@H](OC)C(O[C@H]4C[C@H](OC)[C@@H](O)[C@H](C)O4)[C@H](C)O3)[C@@H](C)/C=C/C=C3\CO[C@@H]4[C@H](O)C(C)=C[C@@H](C(=O)O1)[C@]34O)O2 (some centres not stated)
active: [1] 8.26% | [2] 4.41% | [3] -0.276% | [6] 1.52% | [7] -85.4% | [9] -83.1% | [10] -16.6% | [11] -9.26% | [12] 4.67% | [16] -66.3% | [17] -15.1% | [18] -23.7%
inactive: [4] 33.1% | [5] 31.5% | [8] 18.4% | [13] 14.6% | [15] 30.2% | [19] 25.9%

Cc1ccccc1-n1nnc(C(=O)Nc2ccc(-c3ccccc3)cn2)c1C
inactive: [1] 39.8% [50 µM] | [2] 28.1% [50 µM] | [3] 83.6% [50 µM] | [4] 62.6% [50 µM] | [5] 64.9% [50 µM] | [6] 40.5% [50 µM] | [8] 45.6% [50 µM] | [9] 48.1% [50 µM] | [10] 56.8% [50 µM] | [11] 42% [50 µM] | [12] 34.8% [50 µM] | [13] 64.4% [50 µM] | [14] 38.8% [50 µM] | [16] 46% [50 µM] | [17] 31.1% [50 µM] | [18] 61.2% [50 µM] | [19] 51.8% [50 µM]
active: [7] -41.8% [50 µM] | [20] 8.31% [50 µM]

CCOC(=O)c1cnn(CC(O)c2ccc(F)cc2)c1NC(=O)Nc1ccccc1F (configuration not stated)
inactive: [1] 103% | [2] 117% | [3] 82.2% | [4] 98.3% | [5] 97.8% | [6] 81.5% | [7] 75.9% | [8] 73.8% | [9] 101% | [10] 101% | [11] 111% | [12] 101% | [13] 106% | [14] 71.5% | [15] 103% | [16] 98.3% | [17] 83.7% | [19] 96.9% | [20] 91.8%

Cc1c(C(=O)Nc2nc(-c3ccccc3)cs2)nnn1-c1ccccc1Br
active: [7] -68.6% [50 µM]
inactive: [1] 29.5% [50 µM] | [2] 16.3% [50 µM] | [3] 67.8% [50 µM] | [4] 61.1% [50 µM] | [5] 50.8% [50 µM] | [6] 44.8% [50 µM] | [8] 39.4% [50 µM] | [9] 12% [50 µM] | [10] 44.5% [50 µM] | [11] 40.1% [50 µM] | [12] 30.7% [50 µM] | [13] 50.9% [50 µM] | [14] 41.7% [50 µM] | [16] 41.9% [50 µM] | [17] 33.7% [50 µM] | [18] 50.5% [50 µM] | [19] 41.1% [50 µM] | [20] 17% [50 µM]

CCN1C(=O)C2(Nc3ccccc3S2)c2cc(C)ccc21 (configuration not stated)
active: [19] 9.42%
inactive: [1] 101% | [2] 107% | [3] 76.2% | [4] 107% | [5] 97.5% | [6] 89% | [7] 95.1% | [8] 102% | [9] 103% | [10] 105% | [11] 111% | [12] 103% | [13] 97.7% | [15] 107% | [16] 94.2% | [17] 99% | [18] 138% | [20] 100%

CCCN1CCN(c2ccc3nc(-c4ccc5nc(-c6ccc(C(F)(F)F)cc6)[nH]c5c4)[nH]c3c2)CC1
active: [1] -55.1% | [2] -44% | [4] -93.8% | [5] -82.2% | [6] -68% | [9] -92.9% | [10] -94.6% | [11] 7.45% | [12] -34.3% | [13] -69.2% | [15] -13% | [16] -99.9% | [19] -21.1% | [20] -38.6%
inactive: [3] 32.5% | [7] 37.2% | [8] 72.9% | [14] 79.7% | [17] 59%

Cc1ccc(C2SCC(=O)N2NC(=O)c2[nH]c3ccc(F)cc3c2-c2ccccc2)cc1 (configuration not stated)
inactive: [1] 89.8% | [2] 74.4% | [3] 71.4% | [4] 88.5% | [5] 81% | [6] 59.9% | [7] 89.6% | [8] 78.1% | [9] 91.2% | [10] 97.5% | [11] 97.6% | [12] 84.4% | [13] 95.8% | [14] 75.1% | [15] 108% | [16] 89.9% | [17] 77.1% | [19] 89.1% | [20] 69.2%
